In all, about 39,000 compounds went through this assay and about 3,300 (8.5%) were called active. What follows is part of a selection rich in actives, with near analogues and random picks from the rest.
system: HepG2; experiment: cytotoxicity call (relative viability < 0.9); conditions: 10 µM

SMILES	cytotoxicity call
C[C@H]1CN([C@@H](C)CO)C(=O)c2cc(-c3ccc(C#N)cc3)cnc2O[C@@H]1CN(C)C(=O)Nc1ccc(C(F)(F)F)cc1	inactive
C[C@H]1CCCCO[C@H](CN(C)CC2CCCCC2)[C@@H](C)CN([C@@H](C)CO)C(=O)c2cc(NC(=O)Nc3ccc4c(c3)OCO4)ccc2O1	active
COc1ccc(S(=O)(=O)Nc2ccc3c(c2)C(=O)N([C@H](C)CO)C[C@H](C)[C@@H](CN(C)CC2CCCCC2)OCCCC[C@@H](C)O3)cc1	inactive
COc1cc(NC(C)CCCN)c2ncccc2c1.O=P(O)(O)O.O=P(O)(O)O (stereo not given)	active
COC(=O)[C@H](Cc1ccccc1)N1CC(/C=C/C2CC2)=C[C@@H]1[C@@H](O)CCn1cc(-c2ccc(C(=O)NO)cc2)nn1	inactive
Cc1cn2c(=O)c(C(=O)O)cnc2s1	inactive
CC(C)NC(=O)Nc1ccc2c(c1)CC(=O)N([C@H](C)CO)C[C@@H](C)[C@@H](CN(C)S(=O)(=O)c1ccccc1)O2	inactive
COCC#Cc1ccc2c(c1)O[C@H](CN(C)S(=O)(=O)c1ccc(C)cc1)[C@@H](C)CN([C@H](C)CO)S2(=O)=O	inactive
CO[C@H]1CN(C)C(=O)c2cc(NC(=O)Nc3ccccc3F)ccc2OC[C@@H](C)N(Cc2ccccc2C(=O)O)C[C@H]1C	inactive
CCCN1CCC2(CC1)NC(=O)N(CC(=O)N1CCN(C(=O)OCC)CC1)C2=O	inactive
C[C@@H]1CN([C@@H](C)CO)C(=O)c2cccc(NS(=O)(=O)c3ccccc3)c2O[C@@H]1CN(C)Cc1ccncc1	inactive
CCS(=O)(=O)Nc1ccc2c(c1)C(=O)N(C)C[C@@H](OC)[C@@H](C)CN(Cc1ccccn1)[C@H](C)CO2	inactive
C[C@@H]1CCCCO[C@@H](CN(C)S(=O)(=O)c2cccs2)[C@H](C)CN([C@@H](C)CO)C(=O)c2cc(NC(=O)Cc3ccccc3)ccc2O1	inactive
CC(=O)O[C@H]1[C@H](Oc2cc(O)cc(O)c2C(=O)c2cc(O)cc(O)c2)O[C@H](CO)[C@@H](OC(=O)c2ccccc2)[C@@H]1O	inactive
COc1ccc(C#Cc2ccc3c(c2)O[C@@H](CN(C)C(=O)CN2CCOCC2)[C@H](C)CN([C@H](C)CO)S3(=O)=O)cc1	inactive
COc1ccc2c3c(n(c2c1)C)[C@@H](CO)N(Cc1cc(cc(c1)OC)OC)C[C@]13CCN(CC1)S(=O)(=O)c1cn(cn1)C	inactive
COCCNCc1ccc(-c2cc3nccc(Oc4ccc(NC(=S)NC(=O)Cc5ccc(F)cc5)cc4F)c3s2)nc1	active
COCC(=O)N1C[C@@H](C)[C@@H](OC)CN(C)C(=O)c2ccc(NC(=O)c3ccc(F)cc3)cc2OC[C@H]1C	inactive
Cc1ccc(S(=O)(=O)N(C)C[C@@H]2Oc3ccc(NS(C)(=O)=O)cc3CC(=O)N([C@@H](C)CO)C[C@H]2C)cc1	inactive

SMILES	cytotoxicity call
Cc1cc(C(F)(F)F)cc(Cl)n1	inactive
Cc1noc(C)c1NC(=O)N(C)C[C@H]1OCCCC[C@@H](C)Oc2ccc(NC(=O)Nc3cccc4ccccc34)cc2C(=O)N([C@H](C)CO)C[C@@H]1C	inactive
C[C@@H]1CCCCO[C@@H](CN(C)Cc2ccc(Cl)c(Cl)c2)[C@H](C)CN([C@@H](C)CO)C(=O)c2cc(NS(=O)(=O)c3ccc(F)cc3)ccc2O1	active
C[C@H]1CN([C@@H](C)CO)C(=O)Cc2cc(NC(=O)Nc3ccccc3)ccc2O[C@H]1CN(C)S(=O)(=O)c1cn(C)cn1	inactive
C[C@H]1CCCCO[C@H](CN(C)C(=O)NC2CCCCC2)[C@@H](C)CN([C@@H](C)CO)C(=O)c2cc(NC(=O)Nc3ccc(C(F)(F)F)cc3)ccc2O1	active
COc1ccc(S(=O)(=O)Nc2ccc3c(c2)C(=O)N([C@H](C)CO)C[C@@H](C)[C@@H](CN(C)Cc2ccc(Cl)c(Cl)c2)OCCCC[C@H](C)O3)cc1	inactive
C[C@@H]1CN([C@@H](C)CO)C(=O)Cc2cc(NC(=O)NC3CCCCC3)ccc2O[C@H]1CN(C)S(=O)(=O)c1cn(C)cn1	inactive
COc1ccc(S(=O)(=O)Nc2ccc3c(c2)C(=O)N([C@@H](C)CO)C[C@@H](C)[C@H](CN(C)Cc2ccc(C(F)(F)F)cc2)OCCCC[C@H](C)O3)cc1	active
Nc1ncnc2c1ncn2[C@@H]1O[C@H](C[C@@H](N)CC[C@H](N)C(=O)O)[C@@H](O)[C@H]1O	inactive
Clc1ccc(C(c2ccc(Cl)cc2)[n+]2ccn(C[C@@H](OCc3ccc(Cl)cc3Cl)c3ccc(Cl)cc3Cl)c2)cc1	active
C[C@H](CO)N1C[C@H](C)[C@@H](CN(C)CC2CCCCC2)OCCCC[C@H](C)Oc2ccc(NS(=O)(=O)c3ccc(F)cc3)cc2C1=O	inactive
COc1ccc(S(=O)(=O)N2C[C@@H](O)COC[C@H]3O[C@@H](CC(=O)NCCCN4CCOCC4)CC[C@@H]32)cc1	inactive
CC(C)NC(=O)N(C)C[C@@H]1Oc2ccc(NS(=O)(=O)c3cn(C)cn3)cc2C(=O)N([C@@H](C)CO)C[C@H]1C	inactive
COC(=O)Nc1nc2cc(C(=O)c3cccs3)ccc2[nH]1	inactive
Cc1ccc(S(=O)(=O)N(C)C[C@H]2Oc3ccc(NS(=O)(=O)c4cn(C)cn4)cc3CC(=O)N([C@H](C)CO)C[C@@H]2C)cc1	inactive
C[C@@H]1CN([C@H](C)CO)C(=O)CCCn2cc(nn2)CO[C@@H]1CN(C)C(=O)C1CC1	inactive
COc1ccccc1CNC(=O)C[C@H]1C[C@@H]2c3cc(NC(=O)C4CCOCC4)ccc3O[C@@H]2[C@@H](CO)O1	inactive
CN(C)CC(=O)N1[C@H](CO)[C@@H](c2ccc(C3=CCCC3)cc2)C12CN(S(=O)(=O)Cc1ccccc1)C2	inactive
COc1ccc(S(=O)(=O)N(C)C[C@@H]2Oc3cc(C#CC4CCCC4)ccc3S(=O)(=O)N([C@H](C)CO)C[C@@H]2C)cc1	inactive
